Results: paper PMC4336329 (PLoS ONE, 2015)
Screen size: about 310,000 compounds; about 14,000 (4.5%) showed an effect of 50% or more. Effects have a minus sign here. Only a selection was taken, and strong results are over-represented in it overall.

biological target: human ether-à-go-go-related gene (hERG) potassium channel (human, UniProt Q12809); assay: primary screen, population patch clamp on CHO cells stably expressing hERG; higher = less effect of the substance
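Further: peak tail current of the secondary pulse compared with the same well before compound.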

Sequence of human ether-à-go-go-related gene (hERG) potassium channel (Q12809 whole entry, looked up): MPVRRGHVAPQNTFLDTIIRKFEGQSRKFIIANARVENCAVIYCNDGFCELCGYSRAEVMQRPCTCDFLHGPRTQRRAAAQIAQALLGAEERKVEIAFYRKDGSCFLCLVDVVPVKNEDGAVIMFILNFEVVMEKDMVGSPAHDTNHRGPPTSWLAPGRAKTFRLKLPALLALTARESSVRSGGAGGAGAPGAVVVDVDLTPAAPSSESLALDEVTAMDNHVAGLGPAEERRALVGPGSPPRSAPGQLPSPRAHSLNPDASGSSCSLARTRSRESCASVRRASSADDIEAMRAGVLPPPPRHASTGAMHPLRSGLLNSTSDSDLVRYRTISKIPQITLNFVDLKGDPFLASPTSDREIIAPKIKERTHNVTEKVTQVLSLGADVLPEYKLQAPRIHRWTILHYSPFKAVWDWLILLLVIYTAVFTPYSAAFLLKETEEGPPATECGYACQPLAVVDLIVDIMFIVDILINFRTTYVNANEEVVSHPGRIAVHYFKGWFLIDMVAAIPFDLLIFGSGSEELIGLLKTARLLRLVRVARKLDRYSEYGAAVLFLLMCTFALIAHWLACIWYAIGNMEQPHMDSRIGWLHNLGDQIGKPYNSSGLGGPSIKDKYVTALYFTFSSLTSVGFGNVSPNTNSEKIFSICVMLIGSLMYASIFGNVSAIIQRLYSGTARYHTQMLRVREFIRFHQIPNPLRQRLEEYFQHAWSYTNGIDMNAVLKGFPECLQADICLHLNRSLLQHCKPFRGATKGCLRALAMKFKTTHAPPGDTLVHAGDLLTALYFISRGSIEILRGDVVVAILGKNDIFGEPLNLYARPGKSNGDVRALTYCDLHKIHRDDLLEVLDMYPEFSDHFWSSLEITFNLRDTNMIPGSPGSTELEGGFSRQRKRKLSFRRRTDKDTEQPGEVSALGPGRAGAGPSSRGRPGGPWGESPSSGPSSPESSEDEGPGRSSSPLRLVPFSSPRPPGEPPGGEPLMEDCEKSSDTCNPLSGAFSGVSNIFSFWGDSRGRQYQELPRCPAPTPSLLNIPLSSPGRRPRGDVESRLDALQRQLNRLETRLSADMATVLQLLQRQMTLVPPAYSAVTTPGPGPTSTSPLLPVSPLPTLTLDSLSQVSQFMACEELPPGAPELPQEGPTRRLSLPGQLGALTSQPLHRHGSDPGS

Row | Structure (SMILES) | hERG current change (%, negative = inhibition) at 10uM
1 | Cc1c(/C=N/NC(=O)CNc2ccccc2)c2ccccn2c1C(=O)c1ccncc1 | 0.0344%
2 | OCC1(Cc2ccc(F)cc2)CCCN(CCc2ccccc2)C1 (stereo not drawn) | -45.5%
3 | Cc1sc2ncnc(N[C@@H](Cc3ccccc3)C(=O)O)c2c1C | 14%
4 | COCCN(C(=O)CSc1nnc(-c2ccccc2C)n1C)c1c(N)n(Cc2ccccc2)c(=O)[nH]c1=O | 38.4%
5 | CSc1ccccc1NC(=O)CN(Cc1ccccc1)S(C)(=O)=O | 4.1%
6 | c1ccc(C(c2ccccc2)N2CCN(c3ccc4ccccc4n3)CC2)cc1 | -3.18%
7 | CCN(CC(=O)Nc1ccccc1OC)C(=O)c1ccc(N(C)S(=O)(=O)c2ccc(C)cc2)cc1 | -62.2%
8 | COc1ccc(NC(=O)CSCC(=O)N(C)CC(=O)Nc2ccc(Cl)c(C(F)(F)F)c2)cc1 | -68.6%
9 | CCOc1ccc(CN2CCCC(CNC(=O)c3ccc(F)cc3)C2)cc1CO (stereo not drawn) | -68.1%
10 | CCc1ccccc1Nc1nc(N)nc(COC(=O)CCS(=O)(=O)c2ccccc2)n1 | -10.5%
11 | O=C(c1sc2ccccc2c1Cl)N1CCN(c2ccc(F)cc2)CC1 | -3.54%
12 | COc1ccc2[nH]cc(CCN3C(=O)CCC3=O)c2c1 | 10.7%
13 | COc1ccc(CSC2=NCCN2)cc1Br | 1.43%
14 | O=C(CCN1C(=O)c2ccccc2C1=O)NCCCn1ccnc1 | 11.3%
15 | Cc1ccc(C)c2[nH]c(=O)c(CN(CCN3CCCC3)C(=O)Nc3cccc(Cl)c3)cc12 | -74.1%
16 | CCN(CC)CCOC(=O)c1ccc(NC(=O)c2ccc(Cl)c(S(=O)(=O)N3CCCCCC3)c2)cc1.Cl | 13.7%
17 | Cc1onc(-c2c(F)cccc2Cl)c1C(=O)Nc1c(C)n(C)n(-c2ccccc2)c1=O | 0.00478%
18 | COC(=O)CCNCCSc1nnc(-c2ccco2)n1Cc1ccccc1.O=C(O)C(=O)O | -64.5%
19 | O=C(NCc1cccnc1)/C(=C/c1ccc(-c2cccc(C(F)(F)F)c2)o1)NC(=O)c1ccccc1 | -74.1%
20 | Nc1nc(CN2CCCCCC2)nc(Nc2ccc(F)cc2)n1 | -70.8%
21 | COC(=O)Cn1c2nc3ccccc3nc2c2cccc(C)c21 | 9.86%
22 | COc1cc(NC(=O)CN(C)S(=O)(=O)c2ccc(-c3ccc(=O)[nH]n3)s2)cc(OC)c1 | -5.53%
23 | Cc1cccc(N2CCN(Cc3nc(-c4cccc(Oc5ccccc5)c4)oc3C)CC2)n1 | 4.13%
24 | COc1ccccc1NC(=O)CN(Cc1ccco1)C(=O)c1ccc(Cl)nc1 | -28.4%

Row | Structure (SMILES) | hERG current change (%, negative = inhibition) at 10uM
25 | CN(Cc1ccccc1)C(=O)c1nc2ccccn2c1CNCCCOc1cccnc1 | -52.3%
26 | CCCCCn1c(-c2ccco2)nc2nc3ccccc3nc21 | -67.5%
27 | CCCCOC(=O)NC(NCC(O)c1ccccc1)(C(F)(F)F)C(F)(F)F (stereo not drawn) | 6.78%
28 | COc1ccc(-c2nc(CS(=O)CC(=O)NC3CCC(C)CC3)c(C)o2)cc1OC (stereo not drawn) | -34.6%
29 | CC(C)(C)c1ccc(C(=O)NCCCn2ccnc2)cc1.Cl | -11%
30 | Cc1cccc(NC(=S)N(CCN(C)C)Cc2cccs2)c1 | -25.8%
31 | COc1ccc(OCC(=O)NCc2ccc(Cl)cc2)cc1 | 1.55%
32 | Cc1ccc(NC(=O)N(CCCN2CCOCC2)Cc2cc3cc4c(cc3[nH]c2=O)OCO4)cc1 | -42%
33 | CSc1nc(-c2ccc(Cl)cc2)c(C#N)c(=O)[nH]1 | 13.1%
34 | Cc1nc2ccccc2n1CC(O)COc1ccc(Br)cc1 (stereo not drawn) | -49.9%
35 | Cn1c(=O)n(C)c2cc([N+](=O)[O-])c(N3CCN(C(=O)c4ccccc4Cl)CC3)cc21 | -34.4%
36 | Cc1cccc(NC(=O)c2ccc(S(=O)(=O)N3CCC(C)CC3)cc2)n1 | -59.2%
37 | O=C(NC1CCN(S(=O)(=O)c2ccc(Cl)cc2)CC1)c1cccnc1 | 0.584%
38 | Cn1c(OCc2cccnc2)nc2c1c(=O)n(Cc1ccc(F)cc1)c(=O)n2C | -51.9%
39 | COc1cc(C(=O)OC(C)CN2C(C)CCCC2C)cc(OC)c1OC.Cl (stereo not drawn) | -50.2%
40 | O=C(NCCc1c[nH]c2ccccc12)/C(=C/c1ccco1)NC(=O)c1ccco1 | -42.5%
41 | O=C(NCc1ccccc1)C1=C[C@H](C2CCCCC2)C[C@H](OCCCCO)O1 | -3.07%
42 | COc1ccc(-c2[nH]ncc2CN(C)CCN2CCOCC2)cc1F | 16.6%
43 | O=C(O)CCC(=O)N1CCN(c2ncccc2C(F)(F)F)CC1 | 9.74%
44 | NNC(=O)c1csc(-c2cccc(C(F)(F)F)c2)n1 | -30%
45 | CCc1ccc(N2CCN(CCNC(=O)Nc3ccccc3)CC2)cc1 | -21.1%
46 | CC(=O)N1CCN(c2ccc(NC(=O)c3ccccc3C)cc2)CC1 | -0.597%
47 | CCn1nc(C)c(Br)c1-c1nc(-c2cccc(C)c2)no1 | 19.1%
48 | CCCc1cnc(N2CCN(C(=O)c3ccc(OC)cc3)CC2)nc1 | -52.4%

Row | Structure (SMILES) | hERG current change (%, negative = inhibition) at 10uM
49 | CCN(CCO)C(=O)C12CCC(C)(C(=O)C1)C2(C)C (stereo not drawn) | -9.66%
50 | Cl.OC(COc1ccc(Cl)cc1)CN1CCC(Cc2ccccc2)CC1 (stereo not drawn) | -81.4%
51 | O=C(N/N=C/c1c(F)c(F)c(F)c(F)c1F)c1cc(-c2ccccc2)nc2ccccc12 | 6.92%
52 | Cl.Oc1cccc(C(O)CNCc2ccc(OCc3ccc(Cl)cc3Cl)cc2)c1 (stereo not drawn) | 7.89%
53 | COc1cc(C(C)=O)ccc1OCC(O)CN1CCN(S(=O)(=O)c2ccccc2)CC1 (stereo not drawn) | -11.5%
54 | CC(=O)Nc1ccccc1C(=O)C(=O)Nc1cccc(C(=O)NCc2ccc(C)cc2)c1 | -58.3%
55 | COc1ccccc1CCNC(=O)c1cnn2c(C(F)F)cc(C)nc12 | -33.6%
56 | OCC1(Cc2ccccc2F)CCCN(Cc2c(F)ccc(F)c2F)C1 (stereo not drawn) | -55.5%
57 | CCN1CCN(C(c2cccs2)C(C)NC(=O)NC2CCCCC2)CC1 (stereo not drawn) | -45.5%
58 | Cc1ccc(N2CC(C(=O)N3CCC(c4nc5ccccc5[nH]4)CC3)CC2=O)cc1C (stereo not drawn) | -46.2%
59 | CCN(c1cccc(C)c1)S(=O)(=O)c1nnc(NC(=O)c2ccco2)s1 | 3.8%
60 | CCN(CC)CCNC(=O)c1ccc2c(c1)NC(=O)c1ccccc1S2 | -31.9%
61 | NNC(=O)c1cc2c(s1)-c1cc(Cl)ccc1SC2 | 10.3%
62 | NS(=O)(=O)c1cccnc1Nc1c(Cl)cccc1Cl | 10.6%
63 | CCN1CCN(C(=O)/C=C/c2ccc(C)cc2)CC1 | -23.1%
64 | O=C(Cn1nnc(-c2ccccc2NC(=O)c2ccccc2F)n1)NCc1ccco1 | 10.1%
65 | CCOc1ccccc1N(CC(=O)NC1CCCCC1)S(=O)(=O)c1ccc(C)cc1 | -7.2%
66 | CCOC(=O)C1(Cc2ccccc2)CCN(Cc2cnn(C(C)C)c2)CC1 | -28.7%
67 | Cc1nn(C)c(Cl)c1CN1CCCC(CO)(Cc2ccccc2)C1 (stereo not drawn) | -6.66%
68 | Cc1ccc(S(=O)(=O)NCCCCCC(=O)NC(C)(C)CO)cc1 | 13.7%
69 | Cc1cccc(C(C(=O)NC2CCCCC2)N(C(=O)c2csnn2)C2CC2)c1 (stereo not drawn) | 7.99%
70 | CN(c1ccc(O)cc1)S(=O)(=O)c1ccc2ccccc2c1 | -12.8%
71 | CCC1CCC(N2CCN(c3ccccc3F)CC2)CC1 (stereo not drawn) | -22.2%
72 | Cc1c(C(=O)OCC(=O)c2ccc3c(c2)OCCO3)oc2ccccc12 | 4.75%

Row | Structure (SMILES) | hERG current change (%, negative = inhibition) at 10uM
73 | COC(=O)c1scc(C)c1NC(=O)Nc1ccccc1 | 3.91%
74 | O=C(CN1CCCCC1)N/N=C/c1cccc(Cl)c1 | -35.6%
75 | CN(CCOc1ccccc1)C(=O)CCc1c[nH]c2ccccc12.Cl | -0.585%
76 | Cc1ccc(S(=O)(=O)N2CCCC2C(=O)N(C)Cc2cccs2)cc1 (stereo not drawn) | -19.9%
77 | COCCNC(=O)c1ccc2c(c1)S(=O)(=O)c1cc(Cl)ccc1C2=O | -3.38%
78 | CC(=O)Nc1ccc(N(C(=O)Cc2c[nH]c3ccccc23)C(C(=O)NC2CCCCC2)c2ccco2)cc1 (stereo not drawn) | -13.1%
79 | Cc1cc(C)cc(NS(=O)(=O)c2ccc(NC(=O)C3CCCCC3C(=O)O)cc2)c1 (stereo not drawn) | 2.18%
80 | O=C(NCc1cccc(Cl)c1)c1ccc2c(c1)SC1=NS(=O)(=O)CCN12 | -5.52%
81 | CN(CCOc1ccccc1)C(=O)C1CCC(=O)N(CCN2CCOCC2)C1 (stereo not drawn) | 16.5%
82 | COc1cc(CC(=O)O)ccc1OCc1ccccc1 | 4.35%
83 | CCOC(=O)c1sc(=NC(=O)CCSc2ccccc2)n(C)c1C | -11.8%
84 | CCOC(=O)C1=C(CN2CCCCCC2)NC(=O)NC1c1ccc2c(c1)OCO2 (stereo not drawn) | -48.2%
85 | COc1ccccc1CNC(=O)CCc1cn(C)c2ccccc12 | -2.68%
86 | CC1CCc2c(sc3ncnc(NCCN4CCOCC4)c23)C1 (stereo not drawn) | -54.6%
87 | Cn1cnc(S(=O)(=O)N2CCN(C(c3ccc(F)cc3)c3ccc(F)cc3)CC2)c1 | -7.05%
88 | Cc1cccc(NC(=O)CN2CCN(C(=O)c3cccc(-n4cnnn4)c3)CC2)c1C | -41.5%
89 | Cc1cc(=O)[nH]c(SCc2nc3ncccn3c2Br)n1 | 14.6%
90 | Cc1ccc(Nc2nc(N)nc(CN3CCN(Cc4ccc5c(c4)OCO5)CC3)n2)cc1Cl | -81.2%
91 | O=C(Cn1cc([N+](=O)[O-])cn1)Nc1nc2ccccc2s1 | -74.6%
92 | COc1c2ccoc2c(OC)c2oc(=O)ccc12 | -5.65%
93 | COc1ccc(/C=N/NC(=O)c2ccc3nc[nH]c3c2)c(OC)c1OC | 12.9%
